# Key:
# Test in all cases: DAPPL (digital affinity profiling via proximity ligation, sequencing); 10 mM Tris-HCl pH 7.5, 50 mM NaCl, 1 mM DTT, 4% glycerol, room temperature, 30 min; GST-TFs on glutathione beads, 16-mer random dsDNA library, 0.1% formaldehyde crosslink after washing; high values mean tight binding
# FLI1 = molecular target: T1, FLI1 (Homo sapiens, UniProt Q01543 1-452); conditions: protein: recombinant; tags: N-terminal GST; dsDNA, one strand shown
# T1 sequence: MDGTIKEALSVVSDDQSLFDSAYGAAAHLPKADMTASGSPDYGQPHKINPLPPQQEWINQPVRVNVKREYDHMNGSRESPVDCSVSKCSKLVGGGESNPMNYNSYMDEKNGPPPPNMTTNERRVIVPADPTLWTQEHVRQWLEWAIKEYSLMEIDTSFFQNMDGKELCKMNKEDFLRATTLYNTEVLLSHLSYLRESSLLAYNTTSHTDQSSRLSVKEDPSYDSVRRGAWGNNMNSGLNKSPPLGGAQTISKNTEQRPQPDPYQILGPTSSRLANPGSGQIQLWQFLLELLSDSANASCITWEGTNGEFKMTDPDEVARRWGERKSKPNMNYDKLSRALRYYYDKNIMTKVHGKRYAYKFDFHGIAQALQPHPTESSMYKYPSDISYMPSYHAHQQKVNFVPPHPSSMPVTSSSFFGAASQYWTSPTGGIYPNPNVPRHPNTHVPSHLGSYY
# Summary of the method: (§1)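 A tag-only sample was pooled with DNA-barcoded human transcription factors that had been expressed in yeast as GST fusions and captured on glutathione beads. The pools were incubated for 30 min at room temperature with 200 nmole of a random double-stranded 16-mer DNA library in Tris/NaCl/DTT/glycerol buffer, then washed, crosslinked with 0.1% formaldehyde, proximity-ligated (BsaI/T4 ligase, 1 h, 37 °C), PCR-amplified and sequenced on an Illumina NextSeq500. Binding signal is each hexamer's read frequency for a factor divided by its frequency for the tag-only sample.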
# ELK1 = molecular target: T2, ELK1 (Homo sapiens, UniProt P19419 1-428); conditions: protein: recombinant; tags: N-terminal GST; dsDNA, one strand shown
# T2 sequence: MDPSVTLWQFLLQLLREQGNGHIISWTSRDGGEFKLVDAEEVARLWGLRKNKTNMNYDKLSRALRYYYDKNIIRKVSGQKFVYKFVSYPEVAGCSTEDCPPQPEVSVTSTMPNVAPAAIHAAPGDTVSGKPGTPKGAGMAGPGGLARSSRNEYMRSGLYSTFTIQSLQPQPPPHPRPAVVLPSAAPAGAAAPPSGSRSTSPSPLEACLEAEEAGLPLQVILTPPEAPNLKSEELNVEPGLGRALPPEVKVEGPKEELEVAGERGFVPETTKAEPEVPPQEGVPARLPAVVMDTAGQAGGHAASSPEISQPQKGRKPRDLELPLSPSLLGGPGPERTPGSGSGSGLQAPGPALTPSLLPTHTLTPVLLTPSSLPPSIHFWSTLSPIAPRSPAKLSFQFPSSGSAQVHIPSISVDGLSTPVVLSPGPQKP
# Summary of the method: as §1
# GABPA = molecular target: T3, GABPA (Homo sapiens, UniProt Q06546 1-454); conditions: protein: recombinant; tags: N-terminal GST; dsDNA, one strand shown
# T3 sequence: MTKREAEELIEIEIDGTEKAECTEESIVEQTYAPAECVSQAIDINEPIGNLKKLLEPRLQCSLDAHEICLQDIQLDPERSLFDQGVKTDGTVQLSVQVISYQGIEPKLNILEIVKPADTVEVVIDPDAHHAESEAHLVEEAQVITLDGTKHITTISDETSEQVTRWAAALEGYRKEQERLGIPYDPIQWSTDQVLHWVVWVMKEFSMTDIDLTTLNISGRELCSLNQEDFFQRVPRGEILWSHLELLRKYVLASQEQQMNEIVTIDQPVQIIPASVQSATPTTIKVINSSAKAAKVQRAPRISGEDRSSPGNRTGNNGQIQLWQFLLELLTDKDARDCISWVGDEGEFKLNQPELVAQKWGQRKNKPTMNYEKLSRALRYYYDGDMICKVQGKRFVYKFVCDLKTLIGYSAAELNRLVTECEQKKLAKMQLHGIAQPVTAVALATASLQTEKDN
# Summary of the method: as §1
# ERG = molecular target: T4, ERG (Homo sapiens, UniProt P11308 1-479); conditions: protein: recombinant; tags: N-terminal GST; dsDNA, one strand shown
# T4 sequence: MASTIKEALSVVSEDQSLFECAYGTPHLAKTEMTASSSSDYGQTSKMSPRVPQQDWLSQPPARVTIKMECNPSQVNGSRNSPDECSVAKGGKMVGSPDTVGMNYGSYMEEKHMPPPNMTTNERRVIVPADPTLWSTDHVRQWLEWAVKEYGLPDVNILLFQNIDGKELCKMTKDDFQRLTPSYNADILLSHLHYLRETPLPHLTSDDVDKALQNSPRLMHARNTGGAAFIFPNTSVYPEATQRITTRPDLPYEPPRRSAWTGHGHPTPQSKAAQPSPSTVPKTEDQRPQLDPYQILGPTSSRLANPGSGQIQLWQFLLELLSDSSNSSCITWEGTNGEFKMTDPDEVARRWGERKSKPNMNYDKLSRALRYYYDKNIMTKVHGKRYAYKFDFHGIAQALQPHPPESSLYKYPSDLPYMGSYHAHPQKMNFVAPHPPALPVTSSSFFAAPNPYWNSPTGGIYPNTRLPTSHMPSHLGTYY
# Summary of the method: as §1
# ELF1 = ELF1 (Homo sapiens, UniProt P32519 1-619); conditions: protein: recombinant; tags: N-terminal GST; dsDNA, one strand shown
# Summary of the method: as §1
# EHF = molecular target: T5, EHF (Homo sapiens, UniProt Q9NZC4 1-300); conditions: protein: recombinant; tags: N-terminal GST; dsDNA, one strand shown
# T5 sequence: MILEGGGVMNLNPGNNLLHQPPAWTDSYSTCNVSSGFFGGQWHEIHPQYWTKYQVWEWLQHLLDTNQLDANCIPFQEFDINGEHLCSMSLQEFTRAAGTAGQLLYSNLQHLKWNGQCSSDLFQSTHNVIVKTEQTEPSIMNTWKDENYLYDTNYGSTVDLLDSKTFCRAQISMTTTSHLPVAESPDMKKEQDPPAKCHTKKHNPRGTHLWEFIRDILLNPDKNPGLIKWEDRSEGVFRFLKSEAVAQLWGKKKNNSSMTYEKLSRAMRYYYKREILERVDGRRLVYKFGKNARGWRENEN
# Summary of the method: as §1
# SPI1 = SPI1 (Homo sapiens, UniProt P17947 1-270); conditions: protein: recombinant; tags: N-terminal GST; dsDNA, one strand shown
# Summary of the method: as §1
# SPIB = SPIB (Homo sapiens, UniProt Q01892 1-262); conditions: protein: recombinant; tags: N-terminal GST; dsDNA, one strand shown
# Summary of the method: as §1
# ELK3 = molecular target: T6, ELK3 (Homo sapiens, UniProt P41970 1-407); conditions: protein: recombinant; tags: N-terminal GST; dsDNA, one strand shown
# T6 sequence: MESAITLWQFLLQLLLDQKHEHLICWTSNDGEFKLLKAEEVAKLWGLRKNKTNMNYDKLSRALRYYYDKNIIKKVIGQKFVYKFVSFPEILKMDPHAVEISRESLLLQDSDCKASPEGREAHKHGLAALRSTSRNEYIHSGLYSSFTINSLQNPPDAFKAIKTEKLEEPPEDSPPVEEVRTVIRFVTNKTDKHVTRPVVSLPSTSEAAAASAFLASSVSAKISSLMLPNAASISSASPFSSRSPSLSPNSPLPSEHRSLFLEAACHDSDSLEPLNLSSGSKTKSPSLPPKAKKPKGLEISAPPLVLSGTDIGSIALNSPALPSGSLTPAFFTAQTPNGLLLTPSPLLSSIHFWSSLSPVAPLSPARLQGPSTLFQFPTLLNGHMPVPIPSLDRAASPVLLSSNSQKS
# Summary of the method: as §1
# FEV = molecular target: T7, FEV (Homo sapiens, UniProt Q99581 1-238); conditions: protein: recombinant; tags: N-terminal GST; dsDNA, one strand shown
# T7 sequence: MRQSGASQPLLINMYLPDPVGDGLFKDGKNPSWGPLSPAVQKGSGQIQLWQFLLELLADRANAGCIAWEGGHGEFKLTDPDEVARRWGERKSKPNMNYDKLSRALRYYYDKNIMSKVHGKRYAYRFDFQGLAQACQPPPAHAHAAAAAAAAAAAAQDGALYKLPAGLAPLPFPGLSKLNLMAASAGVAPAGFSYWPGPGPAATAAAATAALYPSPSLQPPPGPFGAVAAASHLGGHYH
# Summary of the method: as §1
# ETV5 = ETV5 (Homo sapiens, UniProt P41161 1-510); conditions: protein: recombinant; tags: N-terminal GST; dsDNA, one strand shown
# Summary of the method: as §1
# HSF1 = HSF1 (Homo sapiens, UniProt Q00613 1-529); conditions: protein: recombinant; tags: N-terminal GST; chain copies: 3; dsDNA, one strand shown
# Summary of the method: as §1
# SPIC = molecular target: T8, SPIC (Homo sapiens, UniProt Q8N5J4 1-248); conditions: protein: recombinant; tags: N-terminal GST; dsDNA, one strand shown
# T8 sequence: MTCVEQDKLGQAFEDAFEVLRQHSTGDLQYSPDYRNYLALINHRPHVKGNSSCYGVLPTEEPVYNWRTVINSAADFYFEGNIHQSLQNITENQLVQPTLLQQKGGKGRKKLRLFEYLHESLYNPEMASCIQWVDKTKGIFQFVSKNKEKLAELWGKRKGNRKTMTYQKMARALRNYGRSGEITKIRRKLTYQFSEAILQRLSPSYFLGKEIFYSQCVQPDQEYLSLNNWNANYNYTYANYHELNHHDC
# Summary of the method: as §1
# ELF4 = ELF4 (Homo sapiens, UniProt Q99607 1-663); conditions: protein: recombinant; tags: N-terminal GST; dsDNA, one strand shown
# Summary of the method: as §1
# ELK4 = molecular target: T9, ELK4 (Homo sapiens, UniProt P28324-2 1-405); conditions: protein: recombinant; tags: N-terminal GST; dsDNA, one strand shown
# T9 sequence: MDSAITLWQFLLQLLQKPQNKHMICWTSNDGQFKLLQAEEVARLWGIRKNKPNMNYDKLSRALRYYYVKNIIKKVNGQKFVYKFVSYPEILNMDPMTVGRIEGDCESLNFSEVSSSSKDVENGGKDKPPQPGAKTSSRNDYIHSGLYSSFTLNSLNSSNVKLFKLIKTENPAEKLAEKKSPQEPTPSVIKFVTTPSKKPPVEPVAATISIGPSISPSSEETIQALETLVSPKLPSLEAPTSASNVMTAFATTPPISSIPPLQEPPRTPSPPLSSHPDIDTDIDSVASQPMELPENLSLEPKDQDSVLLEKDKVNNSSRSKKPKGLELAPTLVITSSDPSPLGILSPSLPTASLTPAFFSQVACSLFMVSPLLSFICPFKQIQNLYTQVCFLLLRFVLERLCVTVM
# Summary of the method: as §1
# ETV2 = molecular target: T10, ETV2 (Homo sapiens, UniProt O00321 1-342); conditions: protein: recombinant; tags: N-terminal GST; dsDNA, one strand shown
# T10 sequence: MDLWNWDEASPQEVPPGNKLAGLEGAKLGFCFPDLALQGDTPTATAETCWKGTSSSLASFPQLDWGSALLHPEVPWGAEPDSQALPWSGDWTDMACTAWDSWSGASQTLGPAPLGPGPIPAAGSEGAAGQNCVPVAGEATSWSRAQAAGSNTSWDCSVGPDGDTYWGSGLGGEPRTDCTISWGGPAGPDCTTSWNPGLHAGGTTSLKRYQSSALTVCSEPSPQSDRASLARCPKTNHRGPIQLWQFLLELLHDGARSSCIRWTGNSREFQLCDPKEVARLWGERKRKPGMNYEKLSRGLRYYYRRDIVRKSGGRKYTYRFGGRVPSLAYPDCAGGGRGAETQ
# Summary of the method: as §1
# ELF3 = molecular target: T11, ELF3 (Homo sapiens, UniProt P78545 1-371); conditions: protein: recombinant; tags: N-terminal GST; dsDNA, one strand shown
# T11 sequence: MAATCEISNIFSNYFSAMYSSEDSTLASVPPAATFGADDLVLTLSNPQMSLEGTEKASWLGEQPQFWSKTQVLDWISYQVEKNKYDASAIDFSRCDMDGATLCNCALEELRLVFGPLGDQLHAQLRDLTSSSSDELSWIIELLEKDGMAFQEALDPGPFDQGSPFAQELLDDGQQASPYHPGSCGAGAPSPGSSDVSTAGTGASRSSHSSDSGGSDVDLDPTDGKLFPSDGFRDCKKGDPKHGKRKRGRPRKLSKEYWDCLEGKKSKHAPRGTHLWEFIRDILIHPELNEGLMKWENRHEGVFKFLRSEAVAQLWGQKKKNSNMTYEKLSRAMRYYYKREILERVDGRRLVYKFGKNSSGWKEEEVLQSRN
# Summary of the method: as §1
# CRX = CRX (Homo sapiens, UniProt O43186 1-299); conditions: protein: recombinant; tags: N-terminal GST; dsDNA, one strand shown
# Summary of the method: as §1
# ETV1 = ETV1 (Homo sapiens, UniProt P50549 1-477); conditions: protein: recombinant; tags: N-terminal GST; dsDNA, one strand shown
# Summary of the method: as §1
# Chain of ETV1 (P50549 whole entry): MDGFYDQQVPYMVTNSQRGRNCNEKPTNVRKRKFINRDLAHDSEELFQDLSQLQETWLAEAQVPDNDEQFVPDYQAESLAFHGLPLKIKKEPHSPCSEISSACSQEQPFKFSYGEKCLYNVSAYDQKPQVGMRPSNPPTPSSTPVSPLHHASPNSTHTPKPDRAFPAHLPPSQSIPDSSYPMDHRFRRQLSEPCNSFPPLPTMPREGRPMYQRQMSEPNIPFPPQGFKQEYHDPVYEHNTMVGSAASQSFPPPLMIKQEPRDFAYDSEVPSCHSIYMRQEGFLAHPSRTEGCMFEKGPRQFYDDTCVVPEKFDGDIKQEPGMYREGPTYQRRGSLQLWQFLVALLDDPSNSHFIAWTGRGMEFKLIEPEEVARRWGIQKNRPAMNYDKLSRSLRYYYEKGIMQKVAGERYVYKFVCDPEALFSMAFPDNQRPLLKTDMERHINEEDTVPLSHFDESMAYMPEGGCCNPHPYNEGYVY
# Chain of ETV5 (P41161 whole entry): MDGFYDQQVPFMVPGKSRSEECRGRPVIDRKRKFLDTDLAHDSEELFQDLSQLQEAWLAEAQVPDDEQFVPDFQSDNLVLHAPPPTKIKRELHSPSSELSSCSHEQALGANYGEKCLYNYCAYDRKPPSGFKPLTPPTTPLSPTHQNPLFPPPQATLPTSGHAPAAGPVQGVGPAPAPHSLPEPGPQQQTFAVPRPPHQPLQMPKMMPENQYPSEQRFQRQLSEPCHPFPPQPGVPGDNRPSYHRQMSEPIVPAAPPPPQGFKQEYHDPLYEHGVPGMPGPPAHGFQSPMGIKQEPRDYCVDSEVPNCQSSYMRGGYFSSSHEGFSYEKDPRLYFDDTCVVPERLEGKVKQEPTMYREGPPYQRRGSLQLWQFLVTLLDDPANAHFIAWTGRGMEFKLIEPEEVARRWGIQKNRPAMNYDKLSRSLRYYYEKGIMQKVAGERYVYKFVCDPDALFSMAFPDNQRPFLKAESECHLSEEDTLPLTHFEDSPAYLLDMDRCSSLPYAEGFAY
# Chain of HSF1 (Q00613 whole entry): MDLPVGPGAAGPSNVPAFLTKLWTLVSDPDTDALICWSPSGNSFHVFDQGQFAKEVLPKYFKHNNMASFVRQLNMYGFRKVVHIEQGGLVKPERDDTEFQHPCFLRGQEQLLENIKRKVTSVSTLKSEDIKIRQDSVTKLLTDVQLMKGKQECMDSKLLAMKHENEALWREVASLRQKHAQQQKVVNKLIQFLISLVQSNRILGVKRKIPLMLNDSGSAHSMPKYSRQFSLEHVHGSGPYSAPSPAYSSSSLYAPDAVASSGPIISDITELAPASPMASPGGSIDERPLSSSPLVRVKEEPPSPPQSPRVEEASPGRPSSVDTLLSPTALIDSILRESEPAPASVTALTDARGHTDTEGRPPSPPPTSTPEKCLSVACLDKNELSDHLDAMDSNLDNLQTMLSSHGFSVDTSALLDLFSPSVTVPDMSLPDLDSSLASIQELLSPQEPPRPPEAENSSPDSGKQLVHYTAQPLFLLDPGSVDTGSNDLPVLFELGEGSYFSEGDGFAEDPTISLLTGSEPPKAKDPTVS
# Chain of ELF1 (P32519 whole entry): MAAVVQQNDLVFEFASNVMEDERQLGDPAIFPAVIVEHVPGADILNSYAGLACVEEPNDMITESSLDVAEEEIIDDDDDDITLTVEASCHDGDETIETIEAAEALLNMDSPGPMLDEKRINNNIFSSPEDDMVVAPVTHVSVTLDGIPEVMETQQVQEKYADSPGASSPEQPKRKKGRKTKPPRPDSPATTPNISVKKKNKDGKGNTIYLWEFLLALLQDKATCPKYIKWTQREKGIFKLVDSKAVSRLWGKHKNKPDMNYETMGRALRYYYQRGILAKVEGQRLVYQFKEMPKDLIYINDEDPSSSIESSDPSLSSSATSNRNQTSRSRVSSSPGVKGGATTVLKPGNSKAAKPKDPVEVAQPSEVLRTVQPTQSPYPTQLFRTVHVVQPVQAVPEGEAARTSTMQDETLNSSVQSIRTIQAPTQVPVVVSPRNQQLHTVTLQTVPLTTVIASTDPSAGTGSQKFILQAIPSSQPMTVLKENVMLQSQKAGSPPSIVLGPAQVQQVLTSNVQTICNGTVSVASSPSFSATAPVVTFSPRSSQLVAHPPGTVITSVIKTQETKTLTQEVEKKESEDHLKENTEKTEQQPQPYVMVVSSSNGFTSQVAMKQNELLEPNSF
# Chain of SPIB (Q01892 whole entry): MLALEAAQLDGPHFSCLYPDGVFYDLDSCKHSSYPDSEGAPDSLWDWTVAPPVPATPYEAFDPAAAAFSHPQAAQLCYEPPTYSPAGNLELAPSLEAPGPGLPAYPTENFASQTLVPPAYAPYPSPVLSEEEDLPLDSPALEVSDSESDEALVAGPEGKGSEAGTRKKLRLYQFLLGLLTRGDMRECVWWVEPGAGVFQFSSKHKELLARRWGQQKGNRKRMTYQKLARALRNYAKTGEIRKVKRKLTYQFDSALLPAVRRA
# Chain of ELF4 (Q99607 whole entry): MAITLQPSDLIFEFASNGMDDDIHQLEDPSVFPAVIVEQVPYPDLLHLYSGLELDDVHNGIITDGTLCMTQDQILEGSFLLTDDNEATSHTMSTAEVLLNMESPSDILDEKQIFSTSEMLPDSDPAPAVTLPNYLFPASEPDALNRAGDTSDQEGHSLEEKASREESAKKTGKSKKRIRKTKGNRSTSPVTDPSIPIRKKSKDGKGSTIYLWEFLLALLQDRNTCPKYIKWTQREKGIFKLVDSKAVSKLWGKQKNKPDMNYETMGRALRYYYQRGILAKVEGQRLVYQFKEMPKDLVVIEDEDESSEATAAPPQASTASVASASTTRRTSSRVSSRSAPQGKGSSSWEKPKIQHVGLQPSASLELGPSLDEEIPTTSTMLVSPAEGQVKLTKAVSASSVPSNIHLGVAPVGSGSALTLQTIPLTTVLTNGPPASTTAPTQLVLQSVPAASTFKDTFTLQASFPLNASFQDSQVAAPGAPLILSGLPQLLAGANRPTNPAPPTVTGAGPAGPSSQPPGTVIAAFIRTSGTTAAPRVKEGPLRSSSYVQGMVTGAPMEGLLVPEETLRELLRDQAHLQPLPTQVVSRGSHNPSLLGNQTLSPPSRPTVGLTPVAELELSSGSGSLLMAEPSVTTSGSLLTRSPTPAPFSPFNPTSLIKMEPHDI
# Chain of CRX (O43186 whole entry): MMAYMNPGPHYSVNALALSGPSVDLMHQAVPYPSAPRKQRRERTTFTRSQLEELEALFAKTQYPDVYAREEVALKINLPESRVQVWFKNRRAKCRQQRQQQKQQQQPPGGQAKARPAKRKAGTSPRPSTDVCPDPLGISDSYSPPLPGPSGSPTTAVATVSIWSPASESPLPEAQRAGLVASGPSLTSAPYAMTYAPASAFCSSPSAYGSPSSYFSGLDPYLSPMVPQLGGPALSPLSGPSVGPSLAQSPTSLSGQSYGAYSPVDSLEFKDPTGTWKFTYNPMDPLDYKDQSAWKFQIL
sequence,measurement,setting,value
CTAAGA,binding signal,FLI1,"1.21 fold enrichment (6-mer frequency, TF over GST control)"
same,binding signal,ELK1,"1.22 fold enrichment (6-mer frequency, TF over GST control)"
same,binding signal,GABPA,"1.16 fold enrichment (6-mer frequency, TF over GST control)"
same,binding signal,ERG,"1.17 fold enrichment (6-mer frequency, TF over GST control)"
same,binding signal,ELF1,"1.18 fold enrichment (6-mer frequency, TF over GST control)"
same,binding signal,EHF,"1.26 fold enrichment (6-mer frequency, TF over GST control)"
same,binding signal,SPI1,"1.15 fold enrichment (6-mer frequency, TF over GST control)"
same,binding signal,SPIB,"1.24 fold enrichment (6-mer frequency, TF over GST control)"
same,binding signal,ELK3,"1.18 fold enrichment (6-mer frequency, TF over GST control)"
same,binding signal,FEV,"1.08 fold enrichment (6-mer frequency, TF over GST control)"
same,binding signal,ETV5,"1.24 fold enrichment (6-mer frequency, TF over GST control)"
same,binding signal,HSF1,"1.64 fold enrichment (6-mer frequency, TF over GST control)"
same,binding signal,SPIC,"1.18 fold enrichment (6-mer frequency, TF over GST control)"
same,binding signal,ELF4,"1.27 fold enrichment (6-mer frequency, TF over GST control)"
same,binding signal,ELK4,"1.16 fold enrichment (6-mer frequency, TF over GST control)"
same,binding signal,ETV2,"1.2 fold enrichment (6-mer frequency, TF over GST control)"
same,binding signal,ELF3,"1.24 fold enrichment (6-mer frequency, TF over GST control)"
same,binding signal,CRX,"2.05 fold enrichment (6-mer frequency, TF over GST control)"
same,binding signal,ETV1,"1.22 fold enrichment (6-mer frequency, TF over GST control)"

# Source: publication PMC7862700, “An all-to-all approach to the identification of sequence-specific readers for epigenetic DNA modifications on cytosine”
